Data as given in PubChem BioAssay AID602144 (Vanderbilt Specialized Chemistry Center, 2011).
Values without a mark were called inactive. The source made the active and inactive calls. Rule as the data show it: active = remaining activity below about 50%; inactive = the rest.

Each molecule was assayed against Phospholipase D1 (Homo sapiens) (UniProt Q13393) (assay: cellular phospholipase D1 activity inhibition – Calu-1 cells, single concentration (AID 602144;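 also: tested at 200 nM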)). Settings: cellular PLD1 activity, hits give low values.
Sequence of Phospholipase D1 (Homo sapiens) (Q13393 whole entry, looked up): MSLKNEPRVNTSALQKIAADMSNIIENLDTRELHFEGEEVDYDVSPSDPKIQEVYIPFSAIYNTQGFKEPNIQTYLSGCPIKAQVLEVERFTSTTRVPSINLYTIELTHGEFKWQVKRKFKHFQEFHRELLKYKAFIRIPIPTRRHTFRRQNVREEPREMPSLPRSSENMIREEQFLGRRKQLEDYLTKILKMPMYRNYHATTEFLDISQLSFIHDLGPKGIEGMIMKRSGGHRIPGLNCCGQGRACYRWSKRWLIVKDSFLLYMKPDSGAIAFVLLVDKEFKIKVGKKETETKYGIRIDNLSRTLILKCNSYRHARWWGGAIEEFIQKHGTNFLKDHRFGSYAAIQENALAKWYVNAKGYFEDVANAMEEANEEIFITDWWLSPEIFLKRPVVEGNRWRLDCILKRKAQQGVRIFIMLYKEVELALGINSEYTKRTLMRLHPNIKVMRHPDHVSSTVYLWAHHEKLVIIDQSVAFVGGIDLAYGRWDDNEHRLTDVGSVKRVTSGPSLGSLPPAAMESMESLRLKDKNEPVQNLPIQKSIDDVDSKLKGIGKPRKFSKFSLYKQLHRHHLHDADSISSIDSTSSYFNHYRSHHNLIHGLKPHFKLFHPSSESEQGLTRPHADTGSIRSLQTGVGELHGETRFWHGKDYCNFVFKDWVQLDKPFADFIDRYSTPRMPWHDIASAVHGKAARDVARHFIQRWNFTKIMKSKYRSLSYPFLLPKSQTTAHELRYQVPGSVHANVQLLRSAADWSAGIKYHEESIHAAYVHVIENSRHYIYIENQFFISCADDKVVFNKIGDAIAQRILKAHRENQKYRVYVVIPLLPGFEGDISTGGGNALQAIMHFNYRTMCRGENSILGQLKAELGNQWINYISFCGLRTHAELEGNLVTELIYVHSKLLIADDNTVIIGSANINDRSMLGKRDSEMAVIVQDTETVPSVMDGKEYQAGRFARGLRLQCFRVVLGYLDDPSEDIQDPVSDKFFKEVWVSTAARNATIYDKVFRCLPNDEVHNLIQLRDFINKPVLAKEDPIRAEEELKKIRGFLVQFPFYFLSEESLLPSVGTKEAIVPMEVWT
Sequence of Phospholipase D1 (Homo sapiens) (Q13393 whole entry, looked up): as above
With `C[C@@H](CN1CCC(n2c(=O)[nH]c3ccccc32)CC1)NC(=O)COc1ccccc1` the remaining activity was 28.1% (active).
In the case of `O=C(NCCN1CCC(n2c(=O)[nH]c3ccccc32)CC1)NC(c1ccccc1)c1ccccc1`, the remaining activity is reported as 146%.
In the case of `O=C(NCCN1CCC(c2nc3ccccc3[nH]2)CC1)C1CC1c1ccccc1` (stereo not given), the remaining activity is reported as 56.9%.
`O=C1Cc2cc(CCN3CCN(c4nsc5ccccc45)CC3)c(Cl)cc2N1` showed a remaining activity of 75.1%.
`O=C(NCCN1CCC2(C=Cc3ccccc32)CC1)c1cnc2ccccc2c1` showed a remaining activity of 126%.
For `O=C(NCCN1CC=C(n2nnc3cc(C(F)(F)F)ccc32)CC1)c1cnc2ccccc2c1`, the remaining activity was 44.5% (active).
`CCS(=O)(=O)NCCN1CCC(n2c(=O)[nH]c3ccccc32)CC1` showed a remaining activity of 121%.
Molecule `CCCS(=O)(=O)NCCN1CCC(n2c(=O)[nH]c3ccccc32)CC1` has a remaining activity of 120%.
`O=C(CCc1ccc(F)cc1)NCCN1CCC(n2c(=O)[nH]c3ccccc32)CC1` was tested, and the remaining activity was 75.2%.
For `C[C@H](CN1CCC2(CC1)CNCc1ccccc12)NC(=O)c1ccc2ccccc2c1`, the remaining activity was 126%.
`Cc1cccc(NC(=S)NCCN2CCC(n3c(=O)[nH]c4ccccc43)CC2)c1` gave a remaining activity of 148%.
In the case of `Cc1ccc(C(=O)NCCN2CCN(c3ccccn3)CC2)cc1`, the remaining activity is reported as 111%.
With `O=C1c2ccccc2C(=O)N1CCCN1CCC(n2c(=O)[nH]c3ccccc32)CC1` the remaining activity was 76.2%.
For `O=C(NCCN1CCC(n2c(=O)[nH]c3cc(Cl)ccc32)CC1)c1ccc2ccccc2c1`, the remaining activity was 10.3% (active).
`COc1cccc(N2CCN(CCNC(=O)c3ccc(Cl)cc3)CC2)c1` gave a remaining activity of 96.1%.
With `COc1ccc(S(=O)(=O)NCCN2CCC(n3c(=O)[nH]c4ccccc43)CC2)cc1` the remaining activity was 140%.
`O=C(NCCN1CCC(C(=O)Nc2ccccc2)CC1)c1ccc2ccccc2c1` was tested, and the remaining activity was 102%.
In the case of `O=C(NCCN1CCC(n2nnc3ccccc32)CC1)C1CC1c1ccccc1` (stereo not given), the remaining activity is reported as 52.7%.
Work on `O=C(NCCN1CCC(n2nnc3ccccc32)CC1)c1cnc2ccccc2c1` yielded a remaining activity of 79.2%.
In the case of `C[C@@H](CN1CC=C(n2c(=O)[nH]c3ccccc32)CC1)NC(=O)[C@H]1C[C@@H]1c1ccccc1`, the remaining activity is reported as 15.7% (active).
For `C[C@@H](CN1CCC(n2c(=O)[nH]c3cc(I)ccc32)CC1)NC(=O)c1ccc(Cl)cc1`, the remaining activity was 15.5% (active).
With `C[C@@H](CN1CCC(n2c(=O)[nH]c3ccccc32)CC1)NC(=O)c1ccc(Cl)c(Cl)c1` the remaining activity was 20.9% (active).
Molecule `O=C(NCCN1CCC(n2c(=O)[nH]c3ccccc32)CC1)C(c1ccccc1)(c1ccccc1)c1ccccc1` has a remaining activity of 99%.
`O=C(NCCN1CCC(n2c(=O)[nH]c3ccccc32)CC1)c1ccc2ccc3c4c2c1CC=C4CC=C3` showed a remaining activity of 95.6%.
For `O=C(NCCN1CCC(n2c(=O)[nH]c3ccccc32)CC1)c1ccc(-c2ccccc2)o1`, the remaining activity was 38.7% (active).
In the case of `O=C(NCCN1CCC2(CC1)CNc1ccccc12)c1ccc2ccccc2c1`, the remaining activity is reported as 43.9% (active).
In the case of `Cc1ccc(C(=O)N[C@@H](C)CN2CCC(n3c(=O)[nH]c4c(F)cccc43)CC2)cc1`, the remaining activity is reported as 40.7% (active).
`Cn1c(C(=O)NCCN2CCN(c3ccncc3)CC2)cc2ccccc21` was tested, and the remaining activity was 188%.
`O=C(NCCN1CCC(n2c(=O)[nH]c3ccccc32)CC1)c1ncccn1` was tested, and the remaining activity was 120%.
In the case of `O=c1[nH]c2ccccc2n1C1CCN(CCNS(=O)(=O)c2cccc(C(F)(F)F)c2)CC1`, the remaining activity is reported as 111%.
For `CC(C)[C@@H](CN1CCC(n2c(=O)[nH]c3ccccc32)CC1)NC(=O)c1ccc(F)cc1`, the remaining activity was 103%.
In the case of `C[C@@H](CN1CCC(n2c(=O)[nH]c3ccccc32)CC1)NC(=O)c1cccnc1`, the remaining activity is reported as 41.1% (active).
With `O=C(NCCN1CCC(n2c(=O)[nH]c3ccccc32)CC1)c1cccc2ccc3ccccc3c12` the remaining activity was 75.2%.
Molecule `C[C@@H](CN1CCC2(C=Cc3ccccc32)CC1)NC(=O)c1ccc2ccccc2c1` has a remaining activity of 102%.
For `Cn1c(=O)n(C2CCN(CCNC(=O)c3ccc(F)cc3)CC2)c2ccccc21`, the remaining activity was 84.4%.
For `O=c1[nH]c2ccccc2n1C1CCN(CCNS(=O)(=O)c2ccccc2[N+](=O)[O-])CC1`, the remaining activity was 132%.
For `O=C(NCCN1CCC(n2nnc3ccccc32)CC1)c1ccc2ccccc2c1`, the remaining activity was 19.1% (active).
In the case of `O=C(NCCN1CCC(n2c(=O)[nH]c3ccccc32)CC1)NCc1cccc(F)c1`, the remaining activity is reported as 45.6% (active).
`O=C(NCCN1CCC(C(=O)NCC2CC2)CC1)c1ccc2ccccc2c1` gave a remaining activity of 106%.
Work on `O=C(NCCN1CCN(c2ccccn2)CC1)c1ccc(F)cc1` yielded a remaining activity of 126%.
